In PubChem BioAssay (Tox21):
Records with an inconclusive call do not appear. Entries that show only a call come without a potency. More than one record can exist for a structure, and the calls need not agree. The source made the active and inactive calls. The call rests on the fitted dose curve; in most records, active means well fitted cell-killing curve with a large enough effect in the repeat runs; inconclusive means weak or mixed curves, or effect the other way; inactive means no such curve, though single readings can be large or run the other way.
Potency means the concentration at half of the fitted maximal effect.

Experiment: Caspase-3/7 induction in CHO-K1 cells by small molecules, qHTS cell viability counter screen (AID 1346979); further: nearly all actives have a fitted effect of over 35% in size
Conditions: CellTiter-Fluor fluorescence, 17 h; series mostly up to 92.4 µM; activity change, negative = cytotoxicity: at the top concentration
Excerpt: National Center for Advancing Translational Sciences [NCATS]
NIH Chemical Genomics Center [NCGC]
U.S. Environmental Protection Agency [EPA]
National Institutes of Environmental Health Sciences [NIEHS]
National Toxicology Program [NTP]
U.S. Food and Drug Administration [FDA]
Apoptosis is a process of programmed cell death and plays a central role in the development of multicellular organisms. It is a highly regulated process and induces cell death by activating caspases, which are the members of cysteine aspartic acid-specific protease (caspase) family. Caspases involved in apoptosis are classified by their mechanism of action as initiator caspases (caspase-2, -8, -9 and -10) and executioner caspases (caspase-3, -6, and -7). Inhibition of apoptosis results in number of cancers, autoimmune diseases, inflammatory diseases and viral infection. To identify small molecule compounds that induce apoptosis, a homogeneous, luminescent Caspase-Glo 3/7 assay was used. Wild type CHO-K1 cells were used to screen Tox21 libraries for identifying caspase-3/7 activity inducers. Also cytotoxicity of the compounds was tested in parallel by measuring the cell viability using CellTiter-Fluor assay system in the same wells.
Tox21 Assay Protocol Summary:
CHO-K1 cells were dispensed at 1,500 per well in 5uL of culture medium into white solid bottom 1536-well plates (Corning Life Sciences, Corning, NY) using a Multidrop Combi (Thermo Scientific, Waltham, MA) dispenser. The assay plates were incubated at 37 C and 5% CO2 for 5hr, and then 23nL of compounds dissolved in DMSO and positive control were transferred using a Pintool station (Wako, San Diego, CA). The assay plates were incubated at 37C and 5% CO2 for 17hr. For cytotoxicity read, after 16hr incubation at 37C, 1uL CellTiter-Fluor reagent (Promega Corporation, Madison, WI) was added to each well of the assay plates using Flying Reagent Dispenser (FRD, Aurora Discovery, San Diego, CA). After 1hr incubation at 37C and 5% CO2, the fluorescence signal was quantified using a ViewLux plate reader (PerkinElmer, Shelton, CT).
With `C=CCO` the Potency was “inactive”.
In the case of `CCOP(=S)(OCC)SCCSCC`, the Potency is reported as “inactive”.
For `ClCCBr`, the Potency was “inactive”.
In the case of `O=[N+]([O-])c1ccc([As](=O)(O)O)cc1`, the Potency is reported as “inactive”.
With `O=S(=O)(c1ccc(O)cc1)c1ccc(O)cc1` the Potency was “inactive”.
With `Nc1ccc(Br)cc1` the Potency was “inactive”.
For `COCCl`, the Potency was 20.1 µM (active) and inactive.
For `CN(C)N=O`, the “activity change, negative = cytotoxicity” value was 7.05% (inactive).
For `NCC(O)c1ccc(O)cc1` (stereo not given), the Potency was “inactive”.
In the case of `CCCCOC(=O)c1ccccc1C(=O)OCCCC`, the Potency is reported as “inactive”.
In the case of `O=[N+]([O-])c1ccc(Oc2ccc(Cl)cc2Cl)cc1`, the “activity change, negative = cytotoxicity” value is reported as -2.52% (inactive).
In the case of `Cc1ccc(N)cc1Cl`, the Potency is reported as “inactive”.
For `O=Cc1cccc(Oc2ccccc2)c1`, the Potency was “inactive”.
In the case of `CCCN(CCC)N=O`, the Potency is reported as “inactive”.
With `Nc1c(Cl)c(Cl)nc(C(=O)O)c1Cl` the Potency was “inactive”.
For `COC(=O)NS(=O)(=O)c1ccc(N)cc1`, the Potency was “inactive”.
With `Cc1cc(-c2cc(C)c(N)c(C)c2)cc(C)c1N` the Potency was “inactive”.
For `[N-]=[N+]=[N-]`, the Potency was “inactive”.
In the case of `CCN(CC)CCO`, the Potency is reported as “inactive”.
With `Clc1cccc(Cl)c1Cl` the Potency was “inactive”.
With `CC(Br)C(=O)O` (stereo not given) the Potency was “inactive”.
For `C[C@]12CC[C@H]3[C@@H](CC[C@@]45O[C@@H]4C(O)=C(C#N)C[C@]35C)[C@@H]1CC[C@@H]2O`, the “activity change, negative = cytotoxicity” value was 2.54% [at 42.5 µM] (inactive).
In the case of `CCCCN(CCCC)SN(C)C(=O)Oc1cccc2c1OC(C)(C)C2`, the Potency is reported as 69.7 µM (active).
With `BrCCBr` the Potency was “inactive”.
For `CC(C)C#N`, the “activity change, negative = cytotoxicity” value was -1.47% (inactive).
In the case of `NCCc1ccc(O)cc1`, the Potency is reported as “inactive”.
For `CC(Oc1ccc(Cl)cc1Cl)C(=O)O` (stereo not given), the Potency was “inactive”.
For `O=C(NC(=O)c1c(F)cccc1F)Nc1cc(Cl)c(OC(F)(F)C(F)C(F)(F)F)cc1Cl` (stereo not given), the “activity change, negative = cytotoxicity” value was -0.0428% [at 42.5 µM] (inactive).
With `Cc1ccc([N+](=O)[O-])cc1C` the Potency was “inactive”.
For `CC(C)N1C(=O)c2ccccc2NS1(=O)=O`, the Potency was “inactive”.
For `CC(C)OC(=O)Nc1ccccc1`, the Potency was “inactive”.
With `CCC[CH2][Sn]([Cl])([Cl])[Cl]` the Potency was “inactive”.
With `CN=C=S` the “activity change, negative = cytotoxicity” value was -3.89% (inactive).
For `O=C1CCCN1`, the Potency was “inactive”.
With `CCNc1nc(NC(C)(C)C)nc(SC)n1` the Potency was “inactive”.
In the case of `C1CN2CCN1CC2`, the “activity change, negative = cytotoxicity” value is reported as 2.01% (inactive).
With `O=C(O)c1ccccn1` the Potency was “inactive”.
For `CCCCCOC(=O)c1ccccc1C(=O)OCCCCC`, the Potency was “inactive”.
In the case of `O=NN1CCCC1`, the Potency is reported as “inactive”.
In the case of `O=c1ccc(=O)[nH][nH]1`, the “activity change, negative = cytotoxicity” value is reported as -0.148% (inactive).
